Experimental findings from PubChem BioAssay AID489043 (National Center for Advancing Translational Sciences (NCATS), 2010) are described below.

Results filed as inconclusive are left out. Where a call stands in place of a potency, no number is given. Activity calls are given as the source filed them. Calls follow the shape of the dose curve; as a rule, active = well fitted activation curve with a large enough effect; inconclusive = small, poorly fitted or top-dose-only effect; inactive = flat fitted curve, though single readings scatter.
Potency is read from the fitted curve at half-maximal effect.

Relaxin receptor 2 (Homo sapiens), sequence (Q8WXD0 whole entry, looked up): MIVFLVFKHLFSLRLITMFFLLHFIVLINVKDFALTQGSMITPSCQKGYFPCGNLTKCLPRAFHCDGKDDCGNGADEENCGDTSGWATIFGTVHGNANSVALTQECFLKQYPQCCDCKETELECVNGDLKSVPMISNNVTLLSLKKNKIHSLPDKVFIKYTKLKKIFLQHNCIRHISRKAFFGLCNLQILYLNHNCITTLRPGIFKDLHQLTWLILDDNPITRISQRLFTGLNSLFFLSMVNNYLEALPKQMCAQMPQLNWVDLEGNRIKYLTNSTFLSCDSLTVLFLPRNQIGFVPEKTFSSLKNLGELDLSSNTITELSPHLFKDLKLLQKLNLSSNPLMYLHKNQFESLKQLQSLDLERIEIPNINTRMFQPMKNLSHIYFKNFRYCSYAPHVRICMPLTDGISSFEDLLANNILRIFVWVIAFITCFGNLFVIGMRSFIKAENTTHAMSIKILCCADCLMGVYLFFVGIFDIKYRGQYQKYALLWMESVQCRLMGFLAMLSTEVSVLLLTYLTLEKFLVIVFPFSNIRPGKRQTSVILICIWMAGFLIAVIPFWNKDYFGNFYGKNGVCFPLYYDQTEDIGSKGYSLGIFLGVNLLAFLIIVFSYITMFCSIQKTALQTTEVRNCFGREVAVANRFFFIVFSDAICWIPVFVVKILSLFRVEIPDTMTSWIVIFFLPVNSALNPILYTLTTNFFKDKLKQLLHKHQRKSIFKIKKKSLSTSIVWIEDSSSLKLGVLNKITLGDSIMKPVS

This test has as its target Relaxin receptor 2 (Homo sapiens) (UniProt Q8WXD0). In words: qHTS Assay for Agonists of the Relaxin Receptor RXFP1: RXFP2 Hit Validation. Also: nearly all actives have a fitted effect of over 65% in size. The settings on record: HEK293 RXFP2 cAMP TR-FRET, 30 min; series mostly up to 115 µM. From the text:
NIH Chemical Genomics Center [NCGC] NIH Molecular Libraries Probe Production Centers Network [MLPCN] MLPCN Grant: R03 MH085705-01A1 Assay Submitter (PI): Alexander Agoulnik NCGC Assay Overview: The relaxin hormone is involved in the variety of biological functions in normal tissues and diseases. The role of relaxin is well-established in female reproduction and parturition, mammary gland and endometrial development, maintenance of myometrial quiescence during pregnancy. Relaxin signaling through its G protein-coupled receptor (GPCR) RXFP1 results in ECM remodeling through regulation of collagen deposition, cell invasiveness, proliferation and overall tissue homeostasis. […] Recombinant human relaxin (rhRlx) is currently being tested in clinical trials as a protective agent in congestive heart failure, in treating severe preeclampsia, and as an anti-fibrotic agent in systemic sclerosis. Upon relaxin binding RXFP1 activation leads to the activation of adenylate cyclase (AC) via Gs. cAMP will activate PKA, which phosphorylates many signaling proteins. Thus, detection of cAMP increase is an easy and reliable indication of relaxin receptor activation. To screen for agonists of the relaxin receptor, a HEK293T cell line stably transfected with RXFP1 was used. RXFP1 activation was assayed by changes in cAMP levels as detected with a time-resolved fluorescence energy transfer (TR-FRET) cAMP detection kit. This assay measures activation of a cell expressing RXFP2, another GPCR targeted by relaxin, to determine the selectivity of compounds for RXFP1.
NCGC Assay Protocol Summary: This is a cell-based assay for cAMP second messenger response to screen for agonists of the RXFP2 receptor. The assay was conducted in the presence of a PDE4 inhibitor (Ro 20174). The cells were lysed and the cAMP levels were measured with a TR-FRET cAMP kit. Presence of cAMP in the cell lysate disrupts binding between the cryptate-labeled anti-cAMP and d2-labeled cAMP pair, leading to a decrease in the TR-FRET signal. Data were normalized to the controls for basal activity (buffer only) and 100% activity (29 nM porcine relaxin). The EC50 values were determined from concentration-response data modeled with the standard Hill equation 1536-well assay protocol for the HEK293 RXFP2 cAMP assay: (1) Add 3 ul HEK293 RXFP2 cell culture. 2000 cells/well in DMEM/F12, 10% FBS, 1x Pen/Strep (dispensed offline with MultiDrop Combi). (2) Incubate 16-24 hr at 37C, 5% CO2. (3) Add 1 ul 400uM Ro20174 in DPBS, 0.05% BSA, 0.005% Tween 20. (3) Add 23 nl compounds in DMSO solution. Final concentration was 0.5 - 58 uM. (4) Incubate 30 min at 37C, 5% CO2. (5) Add 1 ul cAMP-d2 in lysis buffer (HTRF cAMP HiRange kit, CisBio). (6) Add 1 ul anti-cAMP antibody-cryptate in lysis buffer (HTRF cAMP HiRange kit, CisBio). (7) Incubate 30 min at room temperature. […] Keywords: relaxin, RXFP1, RXFP2, G-protein coupled receptor, cAMP, agonist, high throughput screening, MLSMR, MLSCN, NIH Roadmap, qHTS and NCGC
(In qHTS, concentration-response curves come from the screen itself.)
`Nc1nnc(CC(=O)N/N=C/c2ccc(-c3ccc(Cl)cc3Cl)o2)s1`: the Potency entry was “inactive”.
The same measure for `CC(=O)C1C(c2ccccc2)c2c(noc2C)CC1(C)O` (stereo not given): “inactive”.
In the case of `CCC1(C)Cc2c(sc3c2c2ncnn2c2nnc(SCC(=O)NCc4ccco4)n32)CO1` (stereo not given), the Potency is 8.7 µM (active).
The same measure for `Cn1c(=O)c2c(ncn2CC(=O)NC2CCCCC2)n(C)c1=O`: 48.9 µM (active).
Consider `Brc1ccc2ncnc(NCc3cccnc3)c2c1`, for which the Potency is 43.6 µM (active).
As for `C=C(C)C(=O)Nc1cccc(C2=NOC3(C2)C[C@@H](C(N)=O)N(C(=O)c2ccc(Cl)cc2)C3)c1` (stereo not given in full), the Potency entry is “inactive”.
Next, `O=C(O)CCSc1ccc2ccccc2n1`: 19.4 µM (active).
Next, `C=CCSc1nc2c(c(=O)[nH]1)C(C(C)C)C(C#N)=C(N)O2` (stereo not given): 43.6 µM (active).
The same measure for `CC(=O)Nc1ccc(NC(=O)CSc2ccc3nnc(-c4ccccn4)n3n2)cc1`: “inactive”; for `O=[N+]([O-])c1cccc(CSc2nnc3ccccn23)c1`: 34.6 µM (active).
`Cn1c(N)c(C(=O)CSc2nn(-c3ccc(F)cc3)c(=S)s2)c(=O)n(C)c1=O`: the Potency is 21.8 µM (active).
The same measure for `COc1ccc(NC(=O)CSc2nc(-c3ccc(C)cc3)cc(C(F)(F)F)c2C#N)cc1`: “inactive”; for `COc1ccc(Nc2ncc(C#N)c(N)n2)c(OC)c1`: “inactive”; for `CCc1nnc(NC(=O)CSc2nc(C)nc3c2c(=O)n(C)c(=O)n3C)s1`: 10.9 µM (active).
The same measure for `Cc1ccc(-c2ccc3nnc(SCC(=O)NCC4CCCO4)n3n2)cc1` (stereo not given): “inactive”; for `O=C(Cn1cnc2c(nnn2-c2ccc(F)cc2)c1=O)NCC1CCCO1` (stereo not given): 11 µM (active); for `CC(C)c1ccccc1NC(=O)c1ccccc1NC(=O)C1CCCCC1`: “inactive”.
Next, `COc1ccc(OC)c(CNC(=O)C2CCN(C(=O)N(C)C)CC2)c1`: “inactive”.
In the case of `Cn1c(N)c(C(=O)CSc2nnc(NC3CCCCC3)s2)c(=O)n(C)c1=O`, the Potency result is “inactive”.
The same measure for `O=C(Nc1ccccc1C(=O)NCc1ccc(Cl)cc1)c1ccco1`: “inactive”; for `Cc1cc(C)n(C(=O)CCCn2cc([N+](=O)[O-])cn2)n1`: “inactive”.
Next, `COc1ccc(/C=C2/SC(=O)N(CC(=O)Nc3cc(C)on3)C2=O)cc1OC`: “inactive”; `Cc1ccccc1OCC(=O)Nc1sc(C(=O)Nc2cccc(C)c2C)c(C)c1C#N`: 6.9 µM (active); `C=CCOc1c(Cl)cc(CNc2ccc(N(C)C)cc2)cc1OC`: “inactive”.
In the case of `CC1C/C(=N\NC(N)=S)c2cc(Cl)ccc2S1` (stereo not given), the Potency result was “inactive”.
The same measure for `CCN(CC)S(=O)(=O)c1ccc2c(c1)nc(SCc1nc3ccsc3c(=O)[nH]1)n2CC`: 0.275 µM (active).
The same measure for `c1ccc(-c2nnc(-c3ccccn3)c(-c3ccccn3)n2)nc1`: “inactive”; for `Cc1cccc(NC(=O)c2ccccc2NC(=O)C2CCCCC2)c1C`: “inactive”.
The same measure for `Nc1c(S(=O)(=O)O)cc(NC(=O)c2ccccc2)c2c1C(=O)c1ccccc1C2=O`: “inactive”.
Take `CC(=O)CCCCn1c(=O)c2c(ncn2C)n(C)c1=O`: the Potency entry was “inactive”.
For the compound `CC(C)Oc1ccc(S(=O)(=O)N2CCOCC2)cc1NC(=O)c1cc([N+](=O)[O-])ccc1N1CCOCC1`, the Potency is 29.8 µM (active).
The same measure for `COC(=O)c1sc(N2C(=O)C(O)=C(C(=O)c3ccc(C)o3)C2c2ccc(F)cc2)nc1C` (stereo not given): 2.75 µM (active).
Next, `O=C(Nc1ccccc1C(=O)NCCN1CCOCC1)c1ccco1`: “inactive”; `CC(C)C(=O)Nc1ccc(Nc2ccccc2)cc1`: “inactive”; `Cc1cc(C)c(NC(=O)CS(=O)CC(=O)Nc2ccc(F)cc2F)c(C)c1` (stereo not given): “inactive”.
The same measure for `CCOC(=O)c1sc(NC(=O)CCc2ccc(OC)cc2)nc1C`: 17.3 µM (active).
Consider `O=C(Oc1ccccc1)Oc1ccc2c(c1)oc(=O)c1ccccc12`, for which the Potency was 19.4 µM (active).
Take `CCN(CC)c1ccc(S(=O)(=O)N2CCOCC2)cc1NC(=O)CSc1nncn1C`: the Potency was 12.3 µM (active).
Next, `CC(C)(C)C(=O)Nc1ccccc1C(=O)NCc1ccco1`: “inactive”.
Next, `O=C(O)c1cc(-c2ccc(Br)s2)nc2ccccc12`: 3.46 µM (active).
